Results published in article PMC12136788.
Substitutions are numbered along the chain they refer to. In all, about 5,800 sequences were measured (“enrichment r”: median about 0.68, highest 2% from about 11 on). The entries come from a sample that favours the highest values as a whole.

T1: UNK ZnF1-6 (called full-length) (human, UniProt Q9C0B0 30-357)
T1 sequence: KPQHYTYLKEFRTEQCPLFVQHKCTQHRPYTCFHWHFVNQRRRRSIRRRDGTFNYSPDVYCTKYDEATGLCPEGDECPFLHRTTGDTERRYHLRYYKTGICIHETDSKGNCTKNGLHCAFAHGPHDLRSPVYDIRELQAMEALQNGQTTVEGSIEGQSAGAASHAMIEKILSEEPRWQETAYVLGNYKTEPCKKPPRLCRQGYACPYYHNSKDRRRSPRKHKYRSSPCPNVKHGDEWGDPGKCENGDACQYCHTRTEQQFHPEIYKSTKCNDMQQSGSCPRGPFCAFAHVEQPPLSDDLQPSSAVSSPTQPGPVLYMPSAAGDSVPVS

B1: ENSG00000107863:be:win_4801|CDS|ENSG00000107863|bound_else_gene|NA|bound_elsewhere_windowed (ssRNA)
RNA: GGGAGUUCUACAGUCCGACGAUCUCCAGUCGACUGAGCCCUGAGGUGCAAUCCGUGGCAGAGAGCAAGGGGGACGAGGCAGAUGACGAGAGAAGCGAACUCAUCAGUGAAGGGCGGCCUGUGGAAACCGACAGCGAGAGCGAGCAACAGAGGAUUGAGCAUCA
B2: chr17:41691520:41691533:+|3pUTR|ENSG00000173812|msi1_unk|total|mutant (ssRNA)
RNA: GGGAGUUCUACAGUCCGACGAUCGGAACAAAUCUCAAACUGAUCCAUCAGUCAUGCCGCCCGCUGCCGAGCUUGCAACUUAACCGCAGCAGCUGCCCAAUGCCAUGUGAAGUAACAAACUGGUUUUUGGUUUUUUUUUCCCCUCAACAGAGGAUUGAGCAUCA
B3: chr19:5558166:5561399:-|three_prime_utr|ENSG00000223573|control|control|control (ssRNA)
RNA: GGGAGUUCUACAGUCCGACGAUCCCAGCUGAUGCACACUGCUUCAGACACUCCUGCUGGAGCCCCAGUCCCUGACAAGGACCUAGGACAUUUUUGCUCCUGCCCAGCCUAUCGGGAGGGAGCCUUGAGCCUUUCAGCUCUGCUCAACAGAGGAUUGAGCAUCA
B4: ENSG00000070961:be:win_51|CDS|ENSG00000070961|bound_else_gene|NA|bound_elsewhere_windowed (ssRNA)
RNA: GGGAGUUCUACAGUCCGACGAUCUUUGAAGGAAGCUAAUCAUGAUGGAGACUUUGGAAUUACGCUCGCAGAGCUGCGGGCUCUCAUGGAGCUCAGGUCCACAGAUGCAUUACGAAAAAUACAGGAAAGCUAUGGAGAUGUCUACAACAGAGGAUUGAGCAUCA
B5: chr16:48080881:48083801:-|three_prime_utr|ENSG00000140798|control|control|control (ssRNA)
RNA: GGGAGUUCUACAGUCCGACGAUCUGAGUUUGACAAGCCUGAAGUCCUUGCAGAGAAGCCAGAUUCUGCAUUUGCGAUGUUACUAGCAGCAGAAGUCAGAUUGUAGAGGUCCUGGCGGCUGAUUCUAGAGGAGGAAGAGGCUCUCAACAGAGGAUUGAGCAUCA
B6: chr1:205790044:205790145:-|3pUTR|ENSG00000133065|msi1|FALSE|bound_elsewhere (ssRNA)
RNA: GGGAGUUCUACAGUCCGACGAUCAGAUUCUUCUGCCUCUUUCUCCUUUCCAGACCCCUACUCUGUGCAGUGCUGACCACAGCUAGAGCCACCGCCCCAUUGCUCAACCAGUAUUUAUUUCCCUAAACGACCCUUCCUCACAUUCAACAGAGGAUUGAGCAUCA
B7: chr11:107429260:107429366:-|CDS|ENSG00000152404|unk|FALSE|unique (ssRNA)
RNA: GGGAGUUCUACAGUCCGACGAUCGAGGAAACCCACAUAUUCAGAUAAAGCACAAAAUUGUCAAGAAAGUAGAGAAUCAGACUUAGUAAAAUAUGGUAACAGUUCAAGGGAUAGAUAUGCUACAACAGAUACUGCAAAAAAUAGCAACAGAGGAUUGAGCAUCA
B8: chr7:5606511:5606625:+|3pUTR|ENSG00000075618|msi1_unk|FALSE|overlapping (ssRNA)
RNA: GGGAGUUCUACAGUCCGACGAUCGGGUGUCUUGGUCUUUUAUUUUUUGUAAGUGUCAUUUGUAUAACUCUAAACGCCCAUGAUAGUAGCUUCAAACUGGAAAUAGCGAAAUAAAAUAACUCAGUCUGCAGCCCCAGGCCGGCCCAACAGAGGAUUGAGCAUCA
B9: chr10:104129887:104130138:-|three_prime_utr|ENSG00000197748|control|control|control (ssRNA)
RNA: GGGAGUUCUACAGUCCGACGAUCAAAAAAUCAUUUCAUUUGGGUAAAAUGAUUUCCUUUUCUUUCUUACUGGGAAAUUGAAGUAGCAUGUCCUCUGAGUUGCAUGUUUUAGAUAAAAAAUUGUUUAAUUUUAGCCUUAAUUGUCAACAGAGGAUUGAGCAUCA
B10: chr18:9400975:9401076:+|3pUTR|ENSG00000128791|msi1|FALSE|unique (ssRNA)
RNA: GGGAGUUCUACAGUCCGACGAUCUAUAAAAAUAGAUAAUGCUCUUGGACACAUUUUGUAUUAUUCAUGAUCUGAAUAGUAGUUAGUUAAAAGAUCAUUUGUAAUAUUAUGAUCAACUGUUAUAAAUUAAGGUCUUAAUACCUUCAACAGAGGAUUGAGCAUCA
B11: chr3:46835109:46836203:-|three_prime_utr|ENSG00000160808|control|control|control (ssRNA)
RNA: GGGAGUUCUACAGUCCGACGAUCUGAAGGCACAAGCUGUUCCAGUAUAAUAAAGAAAAUAAUUAAAUUAAGAAAAGUUAUACUAGAAAUAAGAUAUAGGUAUGAUUAUUAUUAAUCAUUAGUUUGUAGUAUUACUUUGUUCUACAACAGAGGAUUGAGCAUCA
B12: chr15:38352922:38353023:+|3pUTR|ENSG00000166068|msi1|FALSE|unique (ssRNA)
RNA: GGGAGUUCUACAGUCCGACGAUCUACAUAUAAAUUUAUUUCUUUUGCAGAGCAUUAUAUUACUGGAUGUUUAAUUUACAAAAUAGUUGGGUAAAUGUUCCAACAAACUUUAAAGUACCUUGAAGUCAAAUUGUCUGUUUUUGUCAACAGAGGAUUGAGCAUCA
B13: chr15:38352922:38353023:+|3pUTR|ENSG00000166068|msi1|total|mutant (ssRNA)
RNA: B12 RNA with U83C, A84C
B14: chr11:62152232:62152344:+|3pUTR|ENSG00000149503|unk|FALSE|unique (ssRNA)
RNA: GGGAGUUCUACAGUCCGACGAUCUGCUCUGUAAAUAGUUGUUUUAAUUUAGCUGAAUGUUAGCAUUUUAGUCUUUGGCAUUUUAGCGUUUGGGAGGUAGAUUAAUAAAGUAUAUUCCUUCAAGCCUGCUGUUGAUACCAUGAACAACAGAGGAUUGAGCAUCA
B15: chr15:76949589:76949706:+|3pUTR|ENSG00000117906|msi1_unk|total|mutant (ssRNA)
RNA: GGGAGUUCUACAGUCCGACGAUCAUAAAUUUUUGUUUUUGUUCUAAGCCGAUUUAAUUUGGGAACUGACAGGACAAUGUUUUCCGGUUCCGCAUUUUGUUUAAAAACCUUUAAAGAAACCUUCCGAAGGACUCCGACCUCACACAACAGAGGAUUGAGCAUCA
B16: chr7:38725943:38726055:-|3pUTR|ENSG00000006715|unk|total|mutant (ssRNA)
RNA: GGGAGUUCUACAGUCCGACGAUCGAAAUUUUGGGGUCCACCGUGAAUAUUUUGUUAUUUAUUUGUUUGGCUCAUUCUUUAUACCGUAAUGGAAACAUAAGUCCCGGAGUCCGAAAUGAAUUUUUCCGACCUCCGUAAAACCAUCAACAGAGGAUUGAGCAUCA
B17: ENSG00000168003:stop:overlap|stop_codon|ENSG00000168003|stop_codon|NA|stop_codon (ssRNA)
RNA: GGGAGUUCUACAGUCCGACGAUCCUGACAUCCCAGGGGCUGUAAGUGCCAACAUGACUGUGAAGGUAAGAGUUCUAGAUGGGUAGAAACUGACCGGUGGAGGGUGGGCUGGGCUUGUAGAAGUCUGUACCCAGGGGAGCCCCUCAACAGAGGAUUGAGCAUCA
B18: chr2:16549458:16552935:-|three_prime_utr|ENSG00000197872|control|control|control (ssRNA)
RNA: GGGAGUUCUACAGUCCGACGAUCUUGCUACUGGAGUCCUUUAACAACAUCUAUAACGAUAAAAAAUUCCUAAUUGUUUGUGGUAGUAUUUUAAUUCUAGAUGUGUUAUCUCUCUGGGAAGUAUAGUUUAUAGAAACACAAAAUCAACAGAGGAUUGAGCAUCA
B19: chr4:67617988:67618115:-|3pUTR|ENSG00000033178|unk|total|mutant (ssRNA)
RNA: GGGAGUUCUACAGUCCGACGAUCAAAUGCCGAAUGUUAAAAAUUAUUGCCCGGGCCGUCUUUUUUUUUUCCAGAAACCUAAUCCGGGUAUUAAAUUUUGUGUUUUUUUUGUUUUUUUUUUUUAAACAGAAGCAUGUUAUUUCACAACAGAGGAUUGAGCAUCA
B20: chr4:168926953:168927063:+|3pUTR|ENSG00000129116|msi1_unk|FALSE|overlapping (ssRNA)
RNA: GGGAGUUCUACAGUCCGACGAUCCAAAAGAGUUUUCUAACAAGGUUAAUACCUUAGUUCUUAACAUUUUUUUUCUUUAUGUGUAGUGUUUUCAUGCUACCUUGGUAGGAAACUUAUUUACAAACCAUAUUAAAAGGCUAAUUUCAACAGAGGAUUGAGCAUCA
B21: chr4:67617988:67618115:-|3pUTR|ENSG00000033178|unk|FALSE|unique (ssRNA)
RNA: B19 RNA with C29U, C30A, C50U, C51A, C55U, C56A, C83U, C84A
B22: chr11:69651733:69651797:+|3pUTR|ENSG00000110092|msi1_unk|FALSE|overlapping (ssRNA)
RNA: GGGAGUUCUACAGUCCGACGAUCAAAACAUUUUAAAAACAUAGAAAAAUUCAGCAAACCAUUUUUAAAGUAGAAGAGGGUUUUAGGUAGAAAAACAUAUUCUUGUGCUUUUCCUGAUAAAGCACAGCUGUAGUGGGGUUCUAGCAACAGAGGAUUGAGCAUCA
B23: chr4:168926953:168927063:+|3pUTR|ENSG00000129116|msi1_unk|total|mutant (ssRNA)
RNA: B20 RNA with U54C, A55C, U83C, A84C, U105C, A106C
B24: chr11:69651696:69651723:+|3pUTR|ENSG00000110092|msi1_unk|FALSE|overlapping (ssRNA)
RNA: GGGAGUUCUACAGUCCGACGAUCGAGGAUUAGGUUCCAUCCUUUACGUGUUUAAAAAAAAGCAUAAAAACAUUUUAAAAACAUAGAAAAAUUCAGCAAACCAUUUUUAAAGUAGAAGAGGGUUUUAGGUAGAAAAACAUAUUCCAACAGAGGAUUGAGCAUCA
B25: chr4:138171112:138171219:-|3pUTR|ENSG00000151012|msi1|FALSE|unique (ssRNA)
RNA: GGGAGUUCUACAGUCCGACGAUCUUUUUUUUUUUCACAUCAGUUUGAUCAGGAAAGUGUAUAACACAUCUUAGAGCAAGAGUUAGUUUGGUAUUAAAUCCUCAUUAGAACAACCACCUGUUUCACUAAUAACUUACCCCUGAUCAACAGAGGAUUGAGCAUCA
B26: chr11:69651696:69651723:+|3pUTR|ENSG00000110092|msi1_unk|total|mutant (ssRNA)
RNA: B24 RNA with U30C, A31C, U83C, A84C, U112C, A113C, U125C, A126C, U129C, A130C

These binders were tested against T1, UNK ZnF1-6 (called full-length) (assay: nsRBNS (natural sequence RNA bind-n-seq); RBNS binding buffer (assumed for nsRBNS): 25 mM Tris pH 7.5, 150 mM KCl, 3 mM MgCl2, 0.01% Triton X-100, 500 ug/ml BSA, 20 U/ml SUPERase-In, 4 C; UNK is unkempt and MSI1 is Musashi-1; names of the RNAs are library labels; protein concentration not given here; high values mean tight binding).

Binder | binding signal [enrichment R]
B1 | 0.993
B2 | 0.624
B3 | 0.786
B4 | 0.507
B5 | 1.15
B6 | 1.07
B7 | 1.66
B8 | 1.39
B9 | 13.5
B10 | 2.18
B11 | 4.03
B12 | 1.48
B13 | 0.824
B14 | 110
B15 | 0.382
B16 | 0.419
B17 | 0.906
B18 | 4.45
B19 | 0.765
B20 | 20.1
B21 | 28.1
B22 | 8.88
B23 | 1.12
B24 | 13.5
B25 | 2.58
B26 | 0.444
